Reference: PubChem BioAssay (Tox21)
Inconclusive results are not listed. A number with no mark means an inactive call. The call rests on the fitted dose curve. Positions of bridges follow the written chain, without caps; N, C: chain ends. Non-standard residues stand in square brackets, D forms with d. Residues, ends and D or L forms follow the SMILES beside them. *: point of attachment. pGlu = O=C1CC[C@@H](C(=O)O)N1; X2 = CC[C@H](C)CCCCC(=O)*; Thz = O=C(O)[C@@H]1CSCN1; Dab = NCC[C@H](N)C(=O)O

These compounds were tested on thyroid hormone receptor (rat, GH3 cells) (assay: qHTS assay to identify small molecule agonists of the thyroid receptor (TR) signaling pathway (AID 743066)). Conditions: GH3.TRE-Luc cells, TR agonist luciferase, 24 h; series mostly up to 83.9 µM; activation: at the top concentration.
On the % scale 0 is the no-effect control and ±100 the full control effect.

| Structure (SMILES) | activation |
| --- | --- |
| CS(=O)(=O)NC(=O)CCC/C=C\C[C@H]1C(=O)C[C@@H](O)[C@@H]1/C=C/[C@H](O)COc1ccccc1 | 0.147% |
| CCCCCCCCCCCCCCCCOCCOCCOCCOCCOCCOCCOCCOCCOCCOCCOCCOCCOCCOCCOCCOCCOCCOCCOCCOCCO | -6.6% |
| c1ccc2cc(C3=NCCN3)ccc2c1 | -0.12% |
| CCC[C@@H]1C[C@@H](C(=O)N[C@@H]([C@H]2O[C@H](SC)[C@H](O)[C@@H](O)[C@H]2O)[C@H](C)Cl)N(C)C1 | -1.14% |
| CCCCC/C=C\CCC(=O)N[C@H]1[C@H](Oc2c3cc4cc2Oc2ccc(cc2Cl)[C@@H](O[C@@H]2O[C@H](CO)[C@@H](O)[C@H](O)[C@H]2NC(C)=O)[C@@H]2NC(=O)[C@H](NC(=O)[C@@H]4NC(=O)[C@H]4NC(=O)[C@@H](Cc5ccc(c(Cl)c5)O3)NC(=O)[C@H](N)c3ccc(O)c(c3)Oc3cc(O)cc4c3)c3ccc(O)c(c3)-c3c(O[C@H]4O[C@H](CO)[C@@H](O)[C@H](O)[C@@H]4O)cc(O)cc3[C@@H](C(=O)O)NC2=O)O[C@H](CO)[C@@H](O)[C@@H]1O | -4.5% |
| O.O=C([O-])CC([S-])C(=O)[O-].[Au+].[Na+].[Na+] (configuration not stated) | 0.329% |
| C=CC1=C(C)C2=CC3=NC(=C(CC(=O)[O-])C4=NC(=C(C)C4=C([O-])[O-])C=c4[n-]c(c(C)c4CC)=CC1=N2)C(CCC(=O)[O-])C3C.[Cu+2].[Na+].[Na+].[Na+] (configuration not stated) | -3.1% |
| O=C1CC[C@@H](C(=O)N2CSC[C@H]2C(=O)O)N1 ([pGlu]-[Thz]-OH) | -0.436% |
| CN1[C@@H]2CCC[C@H]1CC(NC(=O)c1nn(C)c3ccccc13)C2 (some centres not stated) | -3.74% |
| COc1cc(/C=C/C(=O)N2CCN(CC(=O)N3CCCC3)CC2)cc(OC)c1OC | -0.517% |
| CC(=O)N[C@@H]1C(O[C@H]2O[C@H](C(=O)O)C(O)[C@H](O)[C@H]2O)[C@H](O)[C@@H](CO)O[C@H]1O[C@@H]1C(C(=O)O)O[C@@H](O[C@H]2[C@H](O)[C@@H](CO)OC(O)[C@@H]2NC(C)=O)[C@H](O)[C@H]1O (some centres not stated) | 1.66% |
| COC(=O)[C@H]1[C@H]2C[C@@H]3c4[nH]c5cc(OC)ccc5c4CCN3C[C@H]2C[C@@H](OC(=O)/C=C/c2cc(OC)c(OC)c(OC)c2)[C@@H]1OC | -3.47% [at 39.4 µM] |
| CC(C)[C@H](N)C(=O)OCC(CO)OCn1cnc2c(=O)[nH]c(N)nc21 (some centres not stated) | 0.688% |
| N[C@H](CCC(=O)O)C(=O)O | 2.43% |
| CCOC(=O)Cc1cccc(-c2cc(CCCCCCc3ccc(O[C@H]4O[C@H](COC(C)=O)[C@@H](OC(C)=O)[C@H](OC(C)=O)[C@@H]4OC(C)=O)c(-c4cccc(CC(=O)OCC)c4)c3)ccc2O[C@H]2O[C@H](COC(C)=O)[C@@H](OC(C)=O)[C@H](OC(C)=O)[C@@H]2OC(C)=O)c1 | 0.151% |
| CC1(C)[C@@H]2CC[C@@]1(C)[C@H](OC(=O)CSC#N)C2 | -0.338% |
| OC[C@H]1O[C@@H](n2cnc3c2NC=NC[C@H]3O)C[C@@H]1O | -0.566% |
| CCC(=O)OCC(=O)[C@@]1(OC(=O)CC)[C@@H](C)C[C@H]2[C@@H]3CCC4=CC(=O)C=C[C@]4(C)[C@@]3(Cl)[C@@H](O)C[C@@]21C | -4.51% |
| CC(C)[C@@H](C)/C=C/[C@@H](C)[C@H]1CC[C@H]2/C(=C/C=C3\C[C@@H](O)CC[C@@H]3C)CCC[C@]12C | 0.655% |
| CC(=O)O[C@H]1CC[C@@]2(C)C(=CC[C@@H]3[C@@H]2CC[C@]2(C)C(c4cccnc4)=CC[C@@H]32)C1 | -6.48% |
| CCOC(=O)c1c[nH]c2cc(OCC(C)C)c(OCC(C)C)cc2c1=O | 1.75% |
| Cc1ccc(C2(O)CCN(CCCC(=O)c3ccc(F)cc3)CC2)cc1 | -5.04% |
| CN1c2c(nc(N)[nH]c2=O)NCC1CNc1ccc(C(=O)NC(CCC(=O)O)C(=O)O)cc1 (configuration not stated) | 0.948% |
| COc1ccc2cc([C@H](C)CO)ccc2c1 | 0.513% |
| COc1cc(NCCCC(C)N)c2ncccc2c1 (configuration not stated) | -0.431% |
| CC1(C)N=C(N)N=C(N)N1c1ccc(Cl)cc1 | -1.35% |
| CC[C@H](C)CCCCC(=O)N[C@@H](CCN)C(=O)N[C@H](C(=O)N[C@@H](CCN)C(=O)N[C@H]1CCNC(=O)[C@@H]([C@H](C)O)NC(=O)[C@H](CCN)NC(=O)[C@H](CCN)NC(=O)[C@H](CC(C)C)NC(=O)[C@@H](CC(C)C)NC(=O)[C@H](CCN)NC1=O)[C@@H](C)O (X2-[Dab]T[Dab][Dab][Dab][dL]L[Dab][Dab][dT]; lactam 4-C) | 0.63% [at 39.4 µM] |
